Among the test systems are NCI-H23 lung; NCI-H226 lung; NCI-H322M lung; HOP-62 NSCLC; NCI-H460 lung; HOP-92 NSCLC; NCI-H522 lung; A549/ATCC NSCLC; 786-0 renal; COLO 205 colon; DU-145 prostate; K-562 leukemia; MALME-3M melanoma; MDA-MB-231 breast; RXF 393 renal; SF-268 CNS; SF-295 CNS; SF-539 CNS; UACC-257 melanoma; M14 melanoma.
Holding throughout (assay): NCI-60 one-dose screen, 48 h (100 = growth as untreated, 0 = no growth, -100 = all killed)
Common to all, as to details: 10 µM unless noted

This is an account of results in PubChem BioAssay (NCI).

Structures are written as SMILES. About 83,000 compounds went through this panel and 20% of them were active in at least one assay; those are over-represented in the sample as a whole.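 Testing used 96-well plates and a 48-hour single-concentration exposure. Example: -40 means 40% of the starting cells died.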 Values without a mark were called inactive. Activity calls are given as the source filed them. The calls were made as follows: active = growth percent below 10; inactive = the rest.

For the compound `CCOC(=O)NC(Cc1ccccc1)c1ccccc1` (stereo not given), the growth is 98.4% with NCI-H23 lung; 98.8% in the assay on NCI-H226 lung; 114% in the assay on NCI-H322M lung; 99.6% in the assay with HOP-62 NSCLC; 111% in the assay on NCI-H460 lung; 87.4% in the assay on HOP-92 NSCLC. Besides, the growth is 87.1% in the assay on NCI-H522 lung; 99.1% in the assay with A549/ATCC NSCLC; 96.6% in the assay on 786-0 renal; 105% with COLO 205 colon; 110% in the assay on DU-145 prostate; 91% in the assay on K-562 leukemia. The growth is 110% with MALME-3M melanoma; 97.8% with MDA-MB-231 breast; 112% in the assay on RXF 393 renal; 111% in the assay on SF-268 CNS; 106% in the assay with SF-295 CNS; 98.6% with SF-539 CNS. Also, the growth is 108% in the assay on UACC-257 melanoma and 95.8% with M14 melanoma.

On to `COc1cc(C2=NNC(c3ccc(N(C)C)cc3)C2)cc(OC)c1OC` (stereo not given), for which the growth in the assay on NCI-H23 lung was 36.1%; with NCI-H226 lung, 62.2%; in the assay on NCI-H322M lung it was 46.2%; with HOP-62 NSCLC it was 36.4%; in the assay with NCI-H460 lung, 10.5%; in the assay with HOP-92 NSCLC, 29.2%. Further, the growth in the assay on NCI-H522 lung is -6.25% (active); in the assay on A549/ATCC NSCLC, 24.5%; in the assay with 786-0 renal, 23%; with COLO 205 colon, 5.74% (active); in the assay on DU-145 prostate, 3.51% (active); in the assay on K-562 leukemia it was -9.17% (active). In addition, the growth was 83.7% with MALME-3M melanoma; 31.9% in the assay with MDA-MB-231 breast; -31.7% (active) in the assay on RXF 393 renal; 55.7% with SF-268 CNS; 30.3% in the assay on SF-295 CNS; -39.2% (active) with SF-539 CNS. Also, the figures for the growth in the assay on UACC-257 melanoma and in the assay on M14 melanoma were 62.6% and 21.7%, respectively.

`C=C(C)[C@@H]1CCC=C2CC[C@]3(C)[C@H](CC[C@@H]4[C@@]5(C)CCCNC(C)(C)[C@@H]5CC[C@]43C)[C@H]21`: the growth in the assay with NCI-H23 lung is 66.5%; in the assay with NCI-H226 lung, 104%; in the assay on NCI-H322M lung it was 33.7%; in the assay with HOP-62 NSCLC, 77.8%; in the assay on NCI-H460 lung, -24.6% (active); with HOP-92 NSCLC, 79.2%. In addition, the growth is 66.7% in the assay with NCI-H522 lung; 13% with A549/ATCC NSCLC; -5.34% (active) with 786-0 renal; -43.6% (active) in the assay with COLO 205 colon; 18.6% in the assay on DU-145 prostate; -0.754% (active) in the assay on K-562 leukemia. The growth in the assay on MALME-3M melanoma is 38%; in the assay with MDA-MB-231 breast it was -6.11% (active); in the assay on RXF 393 renal it was 47.6%; in the assay on SF-268 CNS it was 93.1%; with SF-295 CNS, 72.5%; in the assay with SF-539 CNS, 84.8%. Further, the growth with UACC-257 melanoma is 83%; in the assay with M14 melanoma, 34.6%.

Regarding `COCCOCCOCc1n(Cc2ccc3ccccc3n2)c2ccccc2[n+]1Cc1ccc2ccccc2n1`, the growth is 12.7% in the assay with NCI-H23 lung; 37.9% in the assay on NCI-H226 lung; 47.4% in the assay with NCI-H322M lung; 20.8% with HOP-62 NSCLC; 16.5% with NCI-H460 lung; -22.1% (active) with HOP-92 NSCLC. In addition, the growth in the assay on NCI-H522 lung was -1.7% (active); in the assay on A549/ATCC NSCLC, 39.4%; in the assay on 786-0 renal it was 77.8%; in the assay with COLO 205 colon it was -31.4% (active); in the assay with DU-145 prostate, 35.4%; in the assay on K-562 leukemia, 19.1%. In addition, the growth in the assay with MALME-3M melanoma was 5.23% (active); with MDA-MB-231 breast, 17.9%; with RXF 393 renal, 66.9%; with SF-268 CNS, 22.7%; in the assay with SF-295 CNS it was 52.3%; in the assay with SF-539 CNS, 26.7%. The values for the growth with UACC-257 melanoma and in the assay on M14 melanoma were -5.39% (active) and 26%, respectively.

On to `C#Cc1cccc(Nc2ncnc3ccc(NC(=O)c4ccccc4)cc23)c1`, for which the growth was 86.9% in the assay on NCI-H23 lung; 85.9% with NCI-H226 lung; 21.7% in the assay on NCI-H322M lung; 102% in the assay on HOP-62 NSCLC; 76.8% in the assay on NCI-H460 lung; 65% in the assay on HOP-92 NSCLC. The growth in the assay with NCI-H522 lung was 53.5%; in the assay with A549/ATCC NSCLC it was 70.9%; in the assay with 786-0 renal, 76.7%; in the assay on COLO 205 colon, 99.7%; in the assay with DU-145 prostate, 50.9%; in the assay on K-562 leukemia, 63.6%. The growth in the assay with MALME-3M melanoma was 104%; in the assay on MDA-MB-231 breast, 95.6%; in the assay on RXF 393 renal it was 58.5%; in the assay on SF-268 CNS it was 74.7%; in the assay with SF-295 CNS it was 89.7%; with SF-539 CNS, 90.5%. The growth with UACC-257 melanoma is 99.6%; in the assay with M14 melanoma, 90.6%.

Regarding `CCCn1c2cc(OCc3cn(-c4ccc(Br)cc4)nn3)ccc2c2ccnc(C)c21`, the growth was 81.7% with NCI-H23 lung; 25.6% in the assay with NCI-H226 lung; 71.5% in the assay on NCI-H322M lung; 63.9% with HOP-62 NSCLC; 36.2% with NCI-H460 lung; 60% in the assay with HOP-92 NSCLC. Further, the growth in the assay on NCI-H522 lung was 76.1%; in the assay on A549/ATCC NSCLC, 53.7%; in the assay on 786-0 renal it was 36.7%; in the assay with COLO 205 colon, 42%; in the assay on DU-145 prostate, 90.2%; in the assay with K-562 leukemia, 35.4%. For the same compound, the growth with MALME-3M melanoma is 87.1%; with MDA-MB-231 breast, 50.5%; in the assay with RXF 393 renal, 51%; in the assay on SF-268 CNS, 88%; in the assay on SF-295 CNS it was 65.6%; in the assay with SF-539 CNS, 36.4%. The growth is 53.3% in the assay on UACC-257 melanoma and 67.5% in the assay on M14 melanoma.

As to `Nc1cccc(C(=O)Nc2ccc3c(O)c(N=Nc4ccc(N=Nc5ccc(S(=O)(=O)O)cc5)cc4)c(S(=O)(=O)O)cc3c2)c1`, the growth with NCI-H23 lung is 104%; in the assay with NCI-H226 lung it was 109%; in the assay with NCI-H322M lung, 94.5%; in the assay with HOP-62 NSCLC, 96%; in the assay with NCI-H460 lung, 106%; with HOP-92 NSCLC, 97.7%. Besides, the growth in the assay with NCI-H522 lung is 84.5%; in the assay with A549/ATCC NSCLC, 97.5%; with 786-0 renal, 98.1%; in the assay on COLO 205 colon it was 121%; in the assay with DU-145 prostate, 107%; with K-562 leukemia, 76.2%. Also, the growth in the assay on MALME-3M melanoma is 97.1%; with MDA-MB-231 breast, 103%; with RXF 393 renal, 121%; in the assay with SF-268 CNS it was 101%; in the assay on SF-295 CNS, 103%; in the assay on SF-539 CNS, 99.9%. For the same compound, the growth in the assay with UACC-257 melanoma is 100%; in the assay with M14 melanoma, 98.3%.
